In the supplement of paper PMC6555819:

What follows are sequences tested on VDR:RXRa (NR concentration 270 nM, RXRa partner concentration 90 nM) (assay: PBM binding z-score (relative to random genomic background probes); higher = stronger binding; sequences stand for … in GC…GCGATTGACAGCGTAGAATGAAGG).
Experimental: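 Protein-binding microarray (Agilent 4x180K custom design, double-stranded 60-nt probes: 5' GC cap, 34-nt variable region, 24-nt constant primer region; full probe sequence given). Purified or IVT nuclear receptor:RXRα heterodimers (3:1 NR:RXRα, mostly 270:90 nM) or homodimers were incubated for 1 h in PBS with 2% milk and no ligand, then detected with Alexa488 antibodies. Fluorescence from o1-orientation probes (~5 replicates averaged) was converted to z-scores against 500 random hg19 background probes. Variable regions are seed direct-repeat (DR0–DR5) sites, all their single-nucleotide variants and half-site ablations.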
CTGACTGGGGCAAGGTTACCATAACGCACAGCCA showed a PBM binding z-score of 0.261.
CCTACTGGGCCATCATGTCATTGATATCAACGTT gave a PBM binding z-score of 0.0429.
For TCTGGGAGGACACGAAGGTCAGAGCTTTCCAGAG, the PBM binding z-score was 2.18.
For CGAACTAGGTCATTGATAGGACAGTGAATAGTAA, the PBM binding z-score was 2.27.
Work on CCTAGTTAGTCAGGAGGTCACACACCGGATATGA yielded a PBM binding z-score of 3.97.
TCATATAGTTAAAGGTGAAAGTCGAACGATATGA gave a PBM binding z-score of 1.2.
For ATATGTACGTTAGCTGGGGTCATTCAGACTAGGC, the PBM binding z-score was 5.16.
TATACAGGGTCAAAGGCCTGAGTACGAATGTCGA gave a PBM binding z-score of 4.53.
Work on AATACAGGGTCATCGTAGGACAGAGTACGCACAG yielded a PBM binding z-score of 5.5.
GCATATAGGTAATACAAGGTGAAAGTGCGATTGT gave a PBM binding z-score of 0.469.
TCTGCTAGGTCAACGACGGTCAGCTAATCTGCTA was tested, and the PBM binding z-score was 2.
For AGTCAAAGCTCATCTAGGTAACGTAAGATATGCT, the PBM binding z-score was -0.215.
Work on TCGAGTAGGTTAGTCGGCGCATTCAGCCAACATA yielded a PBM binding z-score of -0.0837.
In the case of CAAACTAGGTCACGAAAGGTCCAAGTCGAATGAC, the PBM binding z-score was 3.82.
Sequence TTACCAAGGTGAGCTGAGGCCGTTGATCCAACTC has a PBM binding z-score of 0.537.
GATACACGGTCAGCTAGAGGCCAGAGTATGGAAA gave a PBM binding z-score of -0.349.
CCGACTGGGGCATAGGTTACCATACTCAGTACGA gave a PBM binding z-score of -0.0526.
Work on CCTCGGAGGACAGAAGGCCAGAGCTGTCCGCTTT yielded a PBM binding z-score of -0.762.
For AGAATGAGGTTACCAAGGATCAGGGAAACGCTTG, the PBM binding z-score was 2.03.
TCTATTAGTTGATTAGGGCAACCAAAACAGCGGA gave a PBM binding z-score of 0.701.
With CCTACTGGGCCAAAATGGTCATTGATGCCGATAA the PBM binding z-score was -0.0666.
CCGACTGGGGCATAAGGTTACCATTAGCCAGCCC gave a PBM binding z-score of -0.0219.
ACTTACGGGTCAACGAGGTTAGAGCACGCGTATA showed a PBM binding z-score of 7.15.
For AGTCAAAGTTCATCTCGGTAACGTAAGATATGCT, the PBM binding z-score was 4.8.
With CATACAGGGTCAGCTAGGCCAGCGTAGGGACGGC the PBM binding z-score was 3.62.
In the case of TCTTGTAGATCAGAGGTTAAGAAAGCCGAAGCCT, the PBM binding z-score was 0.673.
CTACCAAGGTGCACAAGGTCGTTGATTACTATTC was tested, and the PBM binding z-score was 3.17.
For CTCGAAAGGTCGGATGAGGTGAGTATACGGATAA, the PBM binding z-score was 2.74.
In the case of GCATATAGGTAATACAGGGTGAAAGTCCGATTGT, the PBM binding z-score was 0.521.
With ATCTCTAGGTAAAGGTAGTTCAGTGAATGCAAAT the PBM binding z-score was 1.12.
With CCTGCTACGTCATGGTCAGCTAATCTACAGTATG the PBM binding z-score was -0.408.
For TCTGCTAGATCAGTTGGTCAGCTAACGAGCTGCC, the PBM binding z-score was -0.706.
TAGCCTAGGTCATATCGGGCCAGTATACGCTATA gave a PBM binding z-score of 2.28.
AGTCAACGTTCACTAGGTAACGTAAGATTCAGCT showed a PBM binding z-score of -0.186.
In the case of TGTCAAAGTTCAAAGTTAACGTAAGTATCCACAC, the PBM binding z-score was 4.57.
With CGGACTGGGGCAGAAAGGTTACCATACCATCCGG the PBM binding z-score was 1.33.
With AACACAGGGTCACTAGGCCAGAGTAGGTACGAAT the PBM binding z-score was 3.96.
Work on GCGACTGGGTCATCAGCAGGTTACCATAACTTAA yielded a PBM binding z-score of 2.27.
CCGAGTAGGTTATGGGGCATCCAGGCAACGGTGA was tested, and the PBM binding z-score was -0.0665.
With GATACAGGGTCAGCTAGAGGCCAGAGAATGGAAA the PBM binding z-score was 3.42.
